Source: PubChem BioAssay (NCI)
The panel holds about 83,000 compounds, 20% with a hit somewhere; the sample as a whole holds those more often.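 In brief: 96-well plates, 48 h treatment, single concentration, percent growth endpoint.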 Calls of active or inactive are those of the source. How the source made its calls: active means growth percent below 10; inactive means the rest.

Key:
Experiment in all cases: NCI-60 one-dose screen, 48 h (100 = growth as untreated, 0 = no growth, -100 = all killed)
SR leukemia = settings: 10 µM unless noted
RPMI-8226 leukemia = settings: 10 µM unless noted
OVCAR-8 ovarian = settings: 10 µM unless noted
OVCAR-5 ovarian = settings: 10 µM unless noted
OVCAR-4 ovarian = settings: 10 µM unless noted
SK-OV-3 ovarian = settings: 10 µM unless noted
IGROV1 ovarian = settings: 10 µM unless noted
OVCAR-3 ovarian = settings: 10 µM unless noted
NCI/ADR-RES ovarian = settings: 10 µM unless noted
T-47D breast = settings: 10 µM unless noted
BT-549 breast = settings: 10 µM unless noted
MDA-MB-435 melanoma = settings: 10 µM unless noted
SW-620 colon = settings: 10 µM unless noted
MCF7 breast = settings: 10 µM unless noted
HCT-116 colon = settings: 10 µM unless noted
KM12 colon = settings: 10 µM unless noted
HCC-2998 colon = settings: 10 µM

Measured: growth

C[C@@H](Oc1cc(C(=O)Nc2ccc(C(=O)N3CCN(C)CC3)cc2)nnc1N)c1c(Cl)ccc(F)c1Cl
inactive: RPMI-8226 leukemia 36.7% | OVCAR-8 ovarian 63.1% | OVCAR-5 ovarian 75.3% | OVCAR-4 ovarian 78.2% | SK-OV-3 ovarian 66.9% | IGROV1 ovarian 86% | OVCAR-3 ovarian 91.6% | NCI/ADR-RES ovarian 76.5% | T-47D breast 59.4% | BT-549 breast 71.7% | MDA-MB-435 melanoma 68.8% | SW-620 colon 98.1% | MCF7 breast 47.1% | HCT-116 colon 49.4% | KM12 colon 23%
active: SR leukemia 0.634%

CC(C)c1cc(CNc2nc(Nc3cc(C4CC4)[nH]n3)cc(N3CCN(C)CC3)n2)on1
inactive: OVCAR-5 ovarian 18.5% | OVCAR-3 ovarian 15.5% | NCI/ADR-RES ovarian 39.2% | MCF7 breast 11.5%
active: SR leukemia -5.3% | RPMI-8226 leukemia -13.3% | OVCAR-8 ovarian 6.51% | OVCAR-4 ovarian -8.07% | SK-OV-3 ovarian 0.435% | IGROV1 ovarian 8.34% | T-47D breast 6.24% | BT-549 breast -21.9% | MDA-MB-435 melanoma -10.9% | SW-620 colon 7.6% | HCT-116 colon 3.46% | KM12 colon 4.41%

O=C(Nc1cnn2ccc(N3CCC[C@@H]3c3cc(F)ccc3F)nc12)N1CC[C@H](O)C1
inactive: SR leukemia 72.1% | RPMI-8226 leukemia 91.1% | OVCAR-8 ovarian 80.4% | OVCAR-5 ovarian 114% | OVCAR-4 ovarian 117% | SK-OV-3 ovarian 79.6% | IGROV1 ovarian 105% | OVCAR-3 ovarian 99.9% | NCI/ADR-RES ovarian 97% | T-47D breast 78.3% | BT-549 breast 90.5% | MDA-MB-435 melanoma 93% | SW-620 colon 106% | MCF7 breast 99.7% | HCT-116 colon 83.1% | KM12 colon 26.7%

Cc1cc(Nc2ncc(Cl)c(Nc3ccccc3S(=O)(=O)C(C)C)n2)c(OC(C)C)cc1C1CCNCC1
active: SR leukemia -44.7% | RPMI-8226 leukemia -56.7% | OVCAR-8 ovarian -67.2% | OVCAR-5 ovarian -96.6% | OVCAR-4 ovarian -89.2% | SK-OV-3 ovarian -32.2% | IGROV1 ovarian -72.2% | OVCAR-3 ovarian -96.4% | NCI/ADR-RES ovarian -60.6% | T-47D breast -77.7% | BT-549 breast -78.4% | MDA-MB-435 melanoma -100% | SW-620 colon -92.7% | MCF7 breast -73.7% | HCT-116 colon -97.5% | HCC-2998 colon -93% | KM12 colon -95.8%

C[C@@H](Oc1cc(-n2cnc3ccc(CN4CCN(C)CC4)cc32)sc1C(N)=O)c1ccccc1C(F)(F)F
active: SR leukemia -19.6% | OVCAR-8 ovarian 5.18% | SK-OV-3 ovarian -2.74% | MDA-MB-435 melanoma 9.74%
inactive: RPMI-8226 leukemia 34.2% | OVCAR-5 ovarian 19.9% | OVCAR-4 ovarian 33.8% | IGROV1 ovarian 16.8% | OVCAR-3 ovarian 38% | NCI/ADR-RES ovarian 18.5% | T-47D breast 40.8% | BT-549 breast 24.9% | SW-620 colon 13.6% | MCF7 breast 17.7% | HCT-116 colon 17.6% | HCC-2998 colon 14.1% | KM12 colon 10.3%

CN1CCN(c2ccc(OC(F)(F)F)c(Nc3ncc4c(n3)-c3c(c(C(N)=O)nn3CCO)CC4)c2)CC1
active: SR leukemia 4.81% | OVCAR-8 ovarian 9.62% | SK-OV-3 ovarian -3.27% | MDA-MB-435 melanoma -50.5% | SW-620 colon 9.76% | HCT-116 colon 9.89% | KM12 colon 9.34%
inactive: RPMI-8226 leukemia 32.7% | OVCAR-5 ovarian 19.9% | OVCAR-4 ovarian 71.5% | IGROV1 ovarian 25.1% | OVCAR-3 ovarian 41% | NCI/ADR-RES ovarian 12.9% | T-47D breast 43.9% | BT-549 breast 27.8% | MCF7 breast 22.1% | HCC-2998 colon 17%

CN(C)C1CCN(C(=O)c2ccc(NC(=O)Nc3ccc(-c4nc(N5CCOCC5)nc(N5CCOCC5)n4)cc3)cc2)CC1
inactive: NCI/ADR-RES ovarian 95.6% [2.5 µM] | HCT-116 colon 12.8% [2.5 µM]
active: SR leukemia 3.59% [2.5 µM] | RPMI-8226 leukemia -2.37% [2.5 µM] | OVCAR-8 ovarian -20.9% [2.5 µM] | OVCAR-5 ovarian -2.63% [2.5 µM] | OVCAR-4 ovarian -29.9% [2.5 µM] | SK-OV-3 ovarian -51.9% [2.5 µM] | IGROV1 ovarian -54.8% [2.5 µM] | OVCAR-3 ovarian 2.07% [2.5 µM] | T-47D breast -45.3% [2.5 µM] | BT-549 breast -10.1% [2.5 µM] | MDA-MB-435 melanoma -16.6% [2.5 µM] | SW-620 colon 8.13% [2.5 µM] | MCF7 breast 3.87% [2.5 µM] | KM12 colon 5.58% [2.5 µM]

CN(C)C/C=C/C(=O)Nc1cc2c(Nc3ccc(F)c(Cl)c3)ncnc2cc1O[C@H]1CCOC1
inactive: OVCAR-5 ovarian 17% | OVCAR-4 ovarian 20.1%
active: SR leukemia -15.8% | RPMI-8226 leukemia -20.3% | OVCAR-8 ovarian -2.55% | SK-OV-3 ovarian -15.1% | IGROV1 ovarian -27.1% | OVCAR-3 ovarian -14% | NCI/ADR-RES ovarian 5.68% | T-47D breast -6.55% | BT-549 breast -1.8% | MDA-MB-435 melanoma 2.71% | SW-620 colon -22.6% | MCF7 breast 3.59% | HCT-116 colon -59.8% | HCC-2998 colon -71% | KM12 colon -0.867%

CC(=O)NCC(=O)N1[C@@H]2CC[C@H]1c1ccc(Nc3ncc(C(F)(F)F)c(NC4CCC4)n3)cc12
inactive: RPMI-8226 leukemia 71.4% [2.5 µM] | OVCAR-8 ovarian 55.3% [2.5 µM] | OVCAR-5 ovarian 32.4% [2.5 µM] | OVCAR-4 ovarian 64.4% [2.5 µM] | SK-OV-3 ovarian 15.9% [2.5 µM] | IGROV1 ovarian 31.5% [2.5 µM] | OVCAR-3 ovarian 67.8% [2.5 µM] | NCI/ADR-RES ovarian 59.7% [2.5 µM] | T-47D breast 88.4% [2.5 µM] | BT-549 breast 36.3% [2.5 µM] | MDA-MB-435 melanoma 39.9% [2.5 µM] | SW-620 colon 16.3% [2.5 µM] | MCF7 breast 25.1% [2.5 µM] | HCT-116 colon 13.4% [2.5 µM]
active: SR leukemia 2.18% [2.5 µM] | KM12 colon 3.64% [2.5 µM]

CNC(=O)c1ccccc1Nc1nc(Nc2ccc3c(c2OC)CCC[C@H](N2CCN(CCO)CC2)C3)ncc1Cl
active: SR leukemia -5.84% | RPMI-8226 leukemia -13% | OVCAR-4 ovarian 4.95% | SK-OV-3 ovarian -6.83% | IGROV1 ovarian -36.9% | T-47D breast -23.1% | MDA-MB-435 melanoma -27.6% | SW-620 colon -19.9% | MCF7 breast 6.63% | HCT-116 colon -62.6% | KM12 colon -27.3%
inactive: OVCAR-8 ovarian 12.5% | OVCAR-5 ovarian 11.1% | OVCAR-3 ovarian 30.7% | NCI/ADR-RES ovarian 14% | BT-549 breast 29.7%

FC(F)(F)c1ccc(CNc2ccc(Cc3c[nH]c4ncc(Cl)cc34)cn2)cn1
inactive: SR leukemia 11.1% | RPMI-8226 leukemia 26.3% | OVCAR-8 ovarian 14.3% | OVCAR-5 ovarian 30.5% | OVCAR-4 ovarian 30% | SK-OV-3 ovarian 16% | IGROV1 ovarian 41% | OVCAR-3 ovarian 41.6% | NCI/ADR-RES ovarian 12.6% | BT-549 breast 26.3% | SW-620 colon 19% | MCF7 breast 13.6% | HCT-116 colon 15.4% | HCC-2998 colon 18.1%
active: T-47D breast -1.92% | MDA-MB-435 melanoma 6.37% | KM12 colon 7.06%

COc1cc(N2CCC(N(C)C)CC2)ccc1Nc1ncc(Cl)c(Nc2ccccc2P(C)(C)=O)n1
inactive: RPMI-8226 leukemia 27.9% | OVCAR-4 ovarian 18.2% | OVCAR-3 ovarian 16.3% | NCI/ADR-RES ovarian 78.1% | T-47D breast 56.2% | MDA-MB-435 melanoma 23.5% | MCF7 breast 33.1%
active: SR leukemia 6.79% | OVCAR-8 ovarian 4.01% | OVCAR-5 ovarian 1.36% | SK-OV-3 ovarian -77.7% | IGROV1 ovarian -24.5% | BT-549 breast -14.1% | SW-620 colon -1.28% | HCT-116 colon -19.6% | KM12 colon -1.59%

N#Cc1c(C(F)(F)F)cc(Nc2ccc3nc(NCCN4CCCC4)oc3c2)n2c1nc1ccccc12
active: SR leukemia 0.701%
inactive: RPMI-8226 leukemia 44.6% | OVCAR-8 ovarian 65.7% | OVCAR-5 ovarian 137% | OVCAR-4 ovarian 64.2% | SK-OV-3 ovarian 89.9% | IGROV1 ovarian 79.6% | OVCAR-3 ovarian 91.6% | NCI/ADR-RES ovarian 86.5% | T-47D breast 66.9% | BT-549 breast 72.3% | MDA-MB-435 melanoma 90.8% | SW-620 colon 37.4% | MCF7 breast 38.9% | HCC-2998 colon 68% | KM12 colon 73.9%

CCc1nc(C(N)=O)c(Nc2ccc(N3CCC(N4CCN(C)CC4)CC3)c(OC)c2)nc1NC1CCOCC1
active: SR leukemia 1.01% | SK-OV-3 ovarian 4.92% | IGROV1 ovarian 4.12% | SW-620 colon 3.96%
inactive: RPMI-8226 leukemia 28.3% | OVCAR-8 ovarian 39.6% | OVCAR-5 ovarian 26.5% | OVCAR-4 ovarian 81.2% | OVCAR-3 ovarian 53.4% | NCI/ADR-RES ovarian 32% | T-47D breast 65.1% | BT-549 breast 19.9% | MDA-MB-435 melanoma 52.3% | MCF7 breast 25.6% | HCC-2998 colon 61.4% | KM12 colon 13.8%

Cc1nc2cc(-c3nn(C(C)C)c4ncnc(N)c34)ccc2o1
active: SR leukemia -0.778% | RPMI-8226 leukemia -9.63% | OVCAR-8 ovarian -29.1% | OVCAR-5 ovarian -11.3% | OVCAR-4 ovarian -27.4% | SK-OV-3 ovarian -40.9% | IGROV1 ovarian -39% | OVCAR-3 ovarian 2.45% | NCI/ADR-RES ovarian -22.5% | T-47D breast -39.9% | MDA-MB-435 melanoma -20.5% | SW-620 colon 2.48% | MCF7 breast -4.42% | HCT-116 colon 7.77% | HCC-2998 colon -8.93% | KM12 colon 0.531%

COc1ccc2c(OCc3nnc4ccc(-c5ccccc5)nn34)ccnc2c1
inactive: SR leukemia 80.9% [2.5 µM] | RPMI-8226 leukemia 104% [2.5 µM] | OVCAR-8 ovarian 102% [2.5 µM] | OVCAR-5 ovarian 87.3% [2.5 µM] | OVCAR-4 ovarian 100% [2.5 µM] | SK-OV-3 ovarian 73.3% [2.5 µM] | IGROV1 ovarian 106% [2.5 µM] | OVCAR-3 ovarian 110% [2.5 µM] | NCI/ADR-RES ovarian 76.3% [2.5 µM] | T-47D breast 71.1% [2.5 µM] | BT-549 breast 102% [2.5 µM] | MDA-MB-435 melanoma 103% [2.5 µM] | SW-620 colon 109% [2.5 µM] | MCF7 breast 93.4% [2.5 µM] | HCT-116 colon 98.4% [2.5 µM] | KM12 colon 94.3% [2.5 µM]
